Screening results (PubChem)
PME-1 primary – PME-1 inhibitors via competitive probe labeling, primary screen, biochemical, fluorescence polarization, FP-Rh probe, HTS | Protein phosphatase methylesterase 1 (Homo sapiens), Q9Y570 | recombinant PME-1 | inhibition, % at 5.9 µM | actives 0.53% (n = 320,000) | AID 2130, 2009;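 active means inhibition above the campaign mean of all compounds plus 3 SD, cut at about 26% in these data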;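 further: competitive labeling of PME-1 active site by serine hydrolase directed probe; 0% = PME-1 with DMSO and 100% = wells lacking PME-1 enzyme; inhibitors block probe labeling so polarization falls and inhibition rises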
Target sequence (Q9Y570 whole entry, looked up): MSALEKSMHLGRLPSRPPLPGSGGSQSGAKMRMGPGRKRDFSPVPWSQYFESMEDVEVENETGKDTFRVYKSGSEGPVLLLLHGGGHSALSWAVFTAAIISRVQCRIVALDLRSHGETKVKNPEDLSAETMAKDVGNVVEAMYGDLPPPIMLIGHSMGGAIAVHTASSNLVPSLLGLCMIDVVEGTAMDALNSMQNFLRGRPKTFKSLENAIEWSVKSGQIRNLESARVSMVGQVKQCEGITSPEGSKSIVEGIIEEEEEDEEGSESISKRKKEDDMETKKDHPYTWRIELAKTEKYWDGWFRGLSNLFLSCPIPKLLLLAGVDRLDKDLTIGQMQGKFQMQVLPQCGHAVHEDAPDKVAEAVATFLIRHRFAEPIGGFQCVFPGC
LYPLA2 inh – LYPLA2 inhibitors, primary screen, counter-screen for PME1 inhibitor project, biochemical, fluorescence polarization, FP-Rh probe ABPP. Acyl-protein thioesterase 2 (Homo sapiens), O95372. recombinant LYPLA2. inhibition, % at 5.9 µM. actives 0.38% (n = 320,000). AID 2177, 2009;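 active means inhibition above the screen-wide mean plus 3 SD, limit set per campaign, cut at about 26% in these data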;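 further: 0% = LYPLA2 with DMSO and 100% = wells lacking LYPLA2 enzyme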
Fam108B counter – mouse Fam108B serine hydrolase inhibitors, primary screen, counter-screen for RBBP9 inhibitor project, biochemical, fluorescence polarization. inhibition, % at 9.51 µM. recombinant Fam108B, FP-Rh probe fluorescence polarization. AID 1947, 2009. actives 0.33% (n = 300,000);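 active means inhibition above the screen mean inhibition plus 3 SD, computed separately per campaign, cut at about 18% in these data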;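 further: inhibitors lower polarization as less probe binds the enzyme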
PREPL inh – PREPL enzyme inhibitors, primary screen, biochemical, fluorescence polarization | recombinant PREPL, fluorescence polarization activity-based probe | inhibition, % at 5.96 µM | actives 0.68% (n = 320,000) | AID 2751, 2010; in the data active means inhibition above about 43%;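 further: 0% = enzyme with DMSO and 100% = wells lacking enzyme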
LYPLA1 counter – LYPLA1 inhibitors, primary screen, counter-screen for PME1 inhibitor project, biochemical, fluorescence polarization, FP-Rh probe ABPP | Acyl-protein thioesterase 1 (Homo sapiens), O75608 | recombinant LYPLA1 | inhibition, % at 5.9 µM | actives 0.16% (n = 320,000) | AID 2174, 2009;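 active means inhibition above the mean of all tested compounds plus 3 SD, set per campaign, cut at about 14% in these data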;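 further: inhibitors block serine hydrolase probe labeling of LYPLA1 so polarization falls; 0% = enzyme with DMSO and 100% = wells lacking LYPLA1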
Fam108b confirm – mouse Fam108b serine hydrolase inhibitors, confirmation, counter-screen for RBBP9 inhibitor project, biochemical, fluorescence polarization, triplicate | shares compounds with Fam108B counter | recombinant Fam108b, FP-Rh probe fluorescence polarization | inhibition, % at 9.51 µM | actives 44% (n = 930) | AID 1978, 2009;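 active means inhibition above a limit from the primary screen, the mean over all compounds plus 3 SD, cut at about 19% in these data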;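 further: 0% = median of active Fam108b wells and 100% = catalytically dead S170A mutant; inhibitors free the probe so polarization falls as inhibition rises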
* hit, by the source's call. Only some compounds are listed: those with a hit (about 1.3% of all), similar ones and a draw of the others.

Screening O=[N+]([O-])c1cccc(-c2nc(-c3cccs3)c(-c3cccs3)[nH]2)c1 returned PME-1 primary 32*, LYPLA2 inh 8, Fam108B counter 26*, PREPL inh 17, LYPLA1 counter -4 and Fam108b confirm 7.
`COc1ccc(OC)c(Nc2nc(-c3sc(N)nc3C)cs2)c1` gave PME-1 primary 13, LYPLA2 inh 3, Fam108B counter 21*, PREPL inh 25, LYPLA1 counter -2 and Fam108b confirm 17.
CC(C)Cc1nnc(NC(=O)CCc2c[nH]c3ccccc23)s1 was read as PME-1 primary 9, LYPLA2 inh 3, Fam108B counter 4, PREPL inh -40 and LYPLA1 counter 0.
Screening N=C1/C(=C\c2ccc(-c3cccc(C(=O)O)c3)o2)C(=O)N=C2SC=C(c3ccccc3)N12 returned PME-1 primary 3, LYPLA2 inh -5, Fam108B counter 24*, PREPL inh 23, LYPLA1 counter -12 and Fam108b confirm 3.
Cc1[nH]c2ccccc2c1/C=N/NC(=O)c1cccc(S(=O)(=O)Nc2cccc(C(F)(F)F)c2)c1 was read as PME-1 primary 21, LYPLA2 inh -17, Fam108B counter 40*, PREPL inh 15, LYPLA1 counter -10 and Fam108b confirm 32*.
Screening CN1C(=O)/C(=C/c2ccc(-c3ccccc3[N+](=O)[O-])o2)SC1=Nc1ccc(Cl)c(C(=O)O)c1 returned PME-1 primary 12, LYPLA2 inh 3, Fam108B counter 30*, PREPL inh 16, LYPLA1 counter 0 and Fam108b confirm 11.
COc1ccc2[nH]c(=O)c(CN(C(=O)c3cccnc3)c3ccc(C)cc3C)cc2c1 was read as PME-1 primary -4, LYPLA2 inh 4, Fam108B counter -1, PREPL inh -17 and LYPLA1 counter 1.
`O=C(O)CCCCCN1C(=O)c2ccc(C(=O)O)cc2C1=O` gave PME-1 primary 2, LYPLA2 inh 3, Fam108B counter 4, PREPL inh 1 and LYPLA1 counter 0.
COc1ccccc1Nc1ccc(NC(=O)c2cccc([N+](=O)[O-])c2C)cc1 was read as PME-1 primary 15, LYPLA2 inh 5, Fam108B counter 20*, PREPL inh 26, LYPLA1 counter -7 and Fam108b confirm -6.
For Cc1cc(C(=O)CSc2ncccn2)c(C)n1Cc1ccco1 the results were PME-1 primary -1, LYPLA2 inh 2, Fam108B counter 19*, PREPL inh -2, LYPLA1 counter 1 and Fam108b confirm 5.
For Cc1cc2c(N=O)c(NO)ccc2[nH]1 the results were PME-1 primary 49*, LYPLA2 inh 9, Fam108B counter 33*, PREPL inh 32, LYPLA1 counter 5 and Fam108b confirm 10.
For Cc1ccc2nc(/C(C#N)=C/c3ccccc3C(=O)O)[nH]c2c1 the results were PME-1 primary 1, LYPLA2 inh -6, Fam108B counter -2, PREPL inh 10 and LYPLA1 counter -4.
`Cc1ccc(-n2ncc3c(SCC(=O)Nc4cc(C)on4)ncnc32)c(C)c1` gave PME-1 primary 3, LYPLA2 inh 6, Fam108B counter 0, PREPL inh -2 and LYPLA1 counter 0.
Screening CN1C(=O)C(C)(C)c2cc(S(=O)(=O)N3CCN(c4ccccc4F)CC3)ccc21 returned PME-1 primary 1, LYPLA2 inh 0, Fam108B counter -4, PREPL inh -64 and LYPLA1 counter -3.
For CSc1ccc(C(=O)C2CCCN(C(=O)c3ccc4c(c3)OCO4)C2)cc1 (configuration not stated) the results were PME-1 primary 17, LYPLA2 inh 4, Fam108B counter -2, PREPL inh 23 and LYPLA1 counter 0.
O=C(CNc1ccc(Br)cc1)Nc1cccc(S(=O)(=O)N2CCCC2)c1 was read as PME-1 primary 9, LYPLA2 inh -6, PREPL inh 6 and LYPLA1 counter -4.
